About 83,000 compounds went through this panel and 20% of them were active in at least one assay; those are over-represented in the sample as a whole.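 The test compound was applied at a single concentration to cells in 96-well plates for 48 hours, and percent growth was recorded.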 Active and inactive are the calls of the source. The calls were made as follows: active = growth percent below 10; inactive = the rest.

The subject of the assay is MDA-MB-468 breast. As to the kind of experiment: NCI-60 one-dose screen, 48 h (100 = growth as untreated, 0 = no growth, -100 = all killed). As to conditions: 10 µM unless noted.
Regarding `COC1=CC(c2ccc[nH]2)=N/C1=C\c1[nH]c(C)c(C(=O)CCCCC(=O)Nc2ccccc2)c1C`, the growth is -10.7% (active).
Under `CN1C(=O)/C(=C/c2ccc(C(=O)Nc3ncc(Cc4cccc(C(F)(F)F)c4)s3)cc2)SC1=S` stands -2.76% (active); under `CCCCCCNC(=O)Oc1ccc(/C(=C(/C)c2ccccc2)c2ccc(OCCN(C)C)cc2)cc1`, 71.5% (inactive); under `CN[C@@H]1C(OC2[C@H](O[C@H]3[C@H](O)[C@@H](O)[C@H](N=C(N)N)[C@@H](O)[C@@H]3N=C(N)N)OC(C)[C@]2(O)CO)OC(CO)C(O)C1O` (stereo not given in full), 108% (inactive).
The figure for `C#C[C@]1(O)CCC2C3CCc4cc(O)ccc4C3CC[C@@]21C` (stereo not given in full) is 12.1% (inactive).
For the compound `O=S(=O)(NCCCNc1cc(-c2cn(-c3ccccc3)nc2-c2cccc(O)c2)ccn1)c1ccc(Br)cc1`, the growth is -27.4% (active).
Under `CC(C)n1nc(C#Cc2cccc(NC(=O)c3cccc(C(F)(F)F)c3)c2)c2c(N)ncnc21` stands 8.73% (active).
Take `Clc1ccc(-c2nc(-c3cccs3)no2)cc1`: the growth is 44.7% (inactive).
Under `C(=N\Nc1ncnc2sc3c(c12)CCNC3)/c1cccc2ccccc12` stands 72.1% (inactive).
The figure for `COC1=CC(c2ccc[nH]2)=N/C1=C\c1[nH]c(C)c(CC(=O)OCc2ccccc2)c1CCC(=O)OCc1ccccc1` is -31.2% (active).
The figure for `CCC(CC)(N(CC(=O)O)CC(=O)O)C(CC)(CC)N(CC(=O)O)CC(=O)O` is 127% (inactive); for `O=C(Cn1cccc(Nc2ccccc2)c1=O)Nc1ccccc1` it is 95.1% (inactive); for `Nc1nc(-c2ccccc2)nc(N)c1N=O` it is 72.4% (inactive).
Consider `O=C(/C=C/c1ccccc1Cl)Nc1ncc(Cc2cc(Cl)ccc2Cl)s1`, for which the growth was 22.8% (inactive).
For the compound `Cn1c2c(c3ccc(-c4ccn[nH]4)cc3c1=O)C(=O)c1ccccc1-2`, the growth was 46.2% (inactive).
The figure for `O=C1/C(=C/c2ccccc2)CN(C(=O)C(Cl)Cl)C/C1=C\c1ccccc1` is -32.8% (active); for `COc1ccc2c(c1)c(-c1nc(-c3cn(C)c4ncccc34)cs1)cn2CCO` it is -16.8% (active).
The figure for `COc1ccc(-c2cc(NC(=O)Nc3ccc4ncsc4c3)no2)cc1` is 99.2% (inactive); for `O=C1C=CC(=O)N1c1cccc2c1CCCC2` it is 95.1% (inactive); for `COC(=O)c1ccc2oc(NC(=O)c3ccc(N4CCOCC4)c([N+](=O)[O-])c3)nc2c1` it is 113% (inactive).
`O=CC(OC(=O)c1ccccc1)C(OC(=O)c1ccccc1)C(COC(c1ccccc1)(c1ccccc1)c1ccccc1)OC(=O)c1ccccc1` (stereo not given): the growth is 74.6% (inactive).
The figure for `CC(C)(C)[Si](C)(C)O[C@H]1C(=O)C=CN2CC=C[C@@H]12` is 99.4% [100 µM] (inactive); for `CC(=O)Oc1cc(C)c(OC(C)=O)c(C)c1C` it is 47.1% (inactive).
Regarding `CN=C1C=C/C(=N/N=c2/ccn(O)cc2C)C=C1C`, the growth is 83.1% (inactive).
The figure for `N/C(=N\c1nc2c(Cl)cccc2s1)C(Cl)(Cl)Cl` is 22.6% (inactive); for `Cc1nc(-c2cc3ccccc3oc2=O)ccc1C(=O)/C=C/c1ccccn1` it is 60.5% (inactive); for `Clc1ccc(/C=C/c2nc(Nc3ccc(Cl)cc3)c3ccccc3n2)cc1` it is 110% (inactive).
Consider `Oc1ccc(-c2nc3ccc(/C(=N\N=C\c4ccc(Cl)cc4)c4ccccc4)cc3[nH]2)cc1`, for which the growth is 79.5% (inactive).
The figure for `CCN(CC)S(=O)(=O)c1ccc(-c2nc(C(Cl)Cl)nc3cc(C)nn23)cc1` is -33.6% (active).
Under `CC(=O)CCS(=O)c1ccccc1` (stereo not given) stands 104% (inactive).
Take `COc1ccc2cc(-c3nc4ccc(C)cn4c3NCc3ccco3)c(=O)[nH]c2c1`: the growth is 67.1% (inactive).
The figure for `CC/C=C\C[C@H](O)C/C=C1/C(=O)C(Cl)=C[C@@H]1C/C=C\CCCC(=O)OC` is -62.1% (active); for `CC(=O)O[C@H]1C(=O)[C@@]2(C)C([C@H](OC(=O)c3ccccc3)[C@]3(O)C[C@H](OC(=O)[C@H](O)[C@@H](NC(=O)c4ccccc4)c4ccccc4)C(C)=C1C3(C)C)[C@]1(OC(C)=O)CO[C@@H]1C[C@@H]2O` (stereo not given in full) it is -11.7% (active).
Under `COc1cc(Cn2c(SCCC(=O)Nc3ccc(F)cc3)nc3ccccc3c2=O)cc(OC)c1OC` stands 88.1% (inactive).
On to `CCN1CCN(CC(=O)Nc2ccc(-c3cn4c(n3)sc3cc(Oc5ccnc(C(=O)NC)c5)ccc34)cc2)CC1`, for which the growth is 74.4% (inactive).
Consider `CC(C)(C)OC(=O)Nc1ccc(-c2cccc(Oc3ccc4nnc(Cl)n4n3)c2)cc1`, for which the growth was 61.9% (inactive).
As for `CCOC(=O)c1c(NC(=O)c2ccc(C(C)C)cc2)sc2c(CN(C)C)c(O)ccc12`, the growth was -53.1% (active).
Under `O=C1/C(=C/c2ccc(Cl)cc2)CN(C(=O)CCN2CCC(=NO)CC2)C/C1=C\c1ccc(Cl)cc1` stands -65.3% (active).
As to `N#CC1=C(N)Oc2c(sc3c(Br)cccc23)C1c1ccc(Br)cc1` (stereo not given), the growth was 12.1% (inactive).
The figure for `O=C(C1=Cc2cc3ccccc3n2Cc2cnnn21)c1ccccc1` is 5.98% (active).

For the origin of these results see PubChem BioAssay (NCI).
